Experimental data from PubChem BioAssay (NCATS).
Where “and” joins values, the source holds several entries; their conditions need not be identical. Equal values may be shown once. Records with an inconclusive call do not appear. More than one record can exist for a structure, and the calls need not agree. Calls of active or inactive are those of the source. Unless noted, the call rests on the fitted dose curve; in most records, active means well fitted curve in the direction sought with a large enough effect; inconclusive means small, poorly fitted or top-dose-only effect, or another doubt; inactive means no such curve, though single readings can be large; an effect the other way counts as inactive or inconclusive.

How the values were obtained:
[1] = qHTS assay for environmental chemicals that activate the Aryl hydrocarbon Receptor (AhR) signaling pathway (AID 651777); conditions: 1A2-DRE human hepatoma cells, luciferase, 24 h; activation: stronger effect = higher value; further: % of control where 0% means no effect; nearly all actives have a fitted effect of over 15% in size
How it was run: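 Concentration–response screening used 1,200 1A2-DRE cells per well, 24 hr compound exposure (37 C, 5% CO2), and One-Glo luminescence as the AhR-driven CYP1A2 reporter signal.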

[2] = molecular target: Peroxisome proliferator-activated receptor alpha (Homo sapiens) (UniProt Q07869); test: qHTS assay for small molecule agonists of the peroxisome proliferator-activated receptor alpha (PPARalpha) signaling pathway (AID 651778); conditions: PathHunter PPARalpha complementation, chemiluminescence, 6 h; max response: stronger effect = higher value; further: % of control where 0% means no effect
How it was run: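 Enzyme-fragment complementation assay in which ligand-bound PPARalpha translocates and forms an active enzyme that generates chemiluminescence. Cells were plated overnight, exposed to compound for 6 hr at 37 C, and then given detection reagent for 60 min at room temperature.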

[3] = molecular target: Nuclear receptor ROR-gamma (Homo sapiens) (UniProt P51449); test: qHTS assay for small molecule antagonists of the retinoid-related orphan receptor gamma (ROR-gamma) signaling pathway (AID 651802); further: potency means the concentration at half of the fitted maximal effect; nearly all actives have a fitted effect of over 60% in size
How it was run: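 Doxycycline-induced reporter activity in engineered CHO cells (TET-inducible ROR, RORE-LUC) was measured by luminescence after 16hr compound exposure at 37C.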

[4] = qHTS assay for small molecule antagonists of the retinoid-related orphan receptor gamma (ROR-gamma) signaling pathway - cell viability counter screen (AID 720652; active means well fitted curve in the direction sought with a large enough effect in the repeat runs; an effect the other way counts as inactive or inconclusive;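 further: compound exposure lasted 16 hr before ATP read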; further: potency means the concentration at half of the fitted maximal effect)
How it was run: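 ATP-based viability readout in the ROR-gamma reporter CHO cells after 16 hr compound exposure under doxycycline induction.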

[5] = qHTS assay for small molecule agonists of the antioxidant response element (ARE) signaling pathway measured by Nrf2-dependant transcriptional activity - cell viability counter screen (AID 720653; active means well fitted curve in the direction sought with a large enough effect in the repeat runs; an effect the other way counts as inactive or inconclusive; further: on the % scale 0 is the no-effect control and ±100 the full control effect); conditions: ARE-bla HepG2 viability, CellTiter-Glo ATP luminescence, 16 h; stronger effect = lower value
How it was run: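 ARE-bla HepG2 cells treated with compounds for 16 h at 37C; this counter screen measures viability as intracellular ATP by CellTiter-Glo luminescence after 30 min at room temperature.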

[6] = qHTS Assay for Identifying Gametocytocidal Compounds (AID 743244); further: potency means the concentration at half of the fitted maximal effect;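 on max response: on the % scale 0 is the no-effect control and ±100 the full control effect; actives lower the fluorescent signal which means gametocytes are killed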; conditions: P. falciparum 3D7 stage III-V gametocytes, alamarBlue, 72 h; max response: stronger effect = lower value
How it was run: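 A resazurin-based viability read-out was applied to mature P. falciparum gametocytes: 72 h compound treatment, then 24 h dye incubation, with falling fluorescence signalling gametocytocidal effect.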

[7] = qHTS assay for cell viability of HEK293 cells (AID 743288); conditions: ATP luminescence (CellTiter-Glo), 18 h, stronger effect = lower value; further: on the % scale 0 is the no-effect control and ±100 the full control effect; nearly all actives have a fitted effect of over 50% in size
How it was run: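 Steps: plate 2,000 parental HEK293 cells per well; incubate ≥5 h, 37 C; add compounds in DMSO; incubate 18 h, 37 C; add CellTiter-Glo; wait 30 min at room temperature; read luminescence.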

[8] = qHTS assay for cell viability of the p53RE-bla HCT-116 cell line (AID 743292); further: on the % scale 0 is the no-effect control and ±100 the full control effect; nearly all actives have a fitted effect of over 55% in size
How it was run: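 Compound-exposed HCT-116 (p53RE-bla) cells, 4,000 per well, were kept 16 h at 37 C following a 5 h preincubation. Cell number was estimated from total ATP by CellTiter-Glo luminescence read after 30 min at room temperature.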

[9] = molecular target: Tyrosine-protein kinase Yes (Homo sapiens) (UniProt P07947); test: qHTS for small molecule inhibitors of Yes1 kinase: Primary Screen (AID 686947);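 further: plate controls were DMSO with enzyme for no effect and no-enzyme DMSO wells for full effect; nearly all actives have a fitted effect of over 60% in size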
How it was run: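 In this qHTS format, inhibition is expressed relative to DMSO controls with enzyme (maximum) and without enzyme (minimum). The 60 min room-temperature reaction uses 0.1 mM ATP, with ADP detected by luminescence.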

[10] = qHTS for small molecule inhibitors of Yes1 kinase: Counter Assay (AID 686950);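 further: no kinase present so only ADP-Glo detection of a fixed ADP amount is tested; luminescence from ADP-Glo reporting ADP in a fixed ATP and ADP mixture; 0% = DMSO wells with ATP plus ADP and -100% = ATP-only wells without ADP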
How it was run: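 No kinase present; 0.08 mM ATP + 0.02 mM ADP in 50 mM Tris pH 7.5, 10 mM MgCl2, 150 mM NaCl, 1 mM DTT; 20 min compound preincubation, 60 min RT, ADP-Glo luminescence, normalized to ATP/ADP (max) and ATP-only (min).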

[11] = qHTS profiling for inhibitors of Plasmodium falciparum (3D7) proliferation (AID 743322);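 further: infected erythrocytes exposed to compound for 72 h before lysis; 100% = DMSO vehicle wells and 0% = 0.29 µM artemisinin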; conditions: P. falciparum 3D7 proliferation; at 28.7 µM (top of the series) unless noted
How it was run: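 Parasite DNA was quantified by SYBR Green I fluorescence (ex 485, em 535 nm) after overnight lysis in saponin/Triton buffer at room temperature. Cultures at 0.3% parasitemia and 2.5% hematocrit were first exposed to compound for 72 h at 37 C; signals were normalised to artemisinin (0.29 uM) and vehicle wells.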

[12] = qHTS profiling for inhibitors of Plasmodium falciparum (DD2) proliferation (AID 743323; call rule not given here); conditions: lower = more inhibition; at 28.7 µM (top of the series) unless noted
How it was run: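 P. falciparum Dd2-infected erythrocytes (0.3% parasitemia, 2.5% hematocrit) exposed 72 h at 37 C, 5% CO2. Lysis with SYBR Green, overnight at room temperature, fluorescence 485/535 nm; normalized to 0.29 uM artemisinin and DMSO.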

[13] = qHTS profiling for inhibitors of Plasmodium falciparum (HB3) proliferation (AID 743324); conditions: Plasmodium falciparum HB3 blood-stage proliferation; at 28.7 µM (top of the series) unless noted;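 further: 100% = DMSO vehicle wells and 0% = artemisinin-treated control wells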
How it was run: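 SYBR Green fluorescence (485 ex/535 em) of lysed cultures, incubated overnight at room temperature in the dark, quantifies parasite DNA. Infected erythrocytes at 0.3% parasitemia and 2.5% hematocrit were exposed 72 h; values normalized to DMSO and 0.29 uM artemisinin controls.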

Chain of Peroxisome proliferator-activated receptor alpha (Homo sapiens) (Q07869 whole entry, looked up, the tested form may be a part): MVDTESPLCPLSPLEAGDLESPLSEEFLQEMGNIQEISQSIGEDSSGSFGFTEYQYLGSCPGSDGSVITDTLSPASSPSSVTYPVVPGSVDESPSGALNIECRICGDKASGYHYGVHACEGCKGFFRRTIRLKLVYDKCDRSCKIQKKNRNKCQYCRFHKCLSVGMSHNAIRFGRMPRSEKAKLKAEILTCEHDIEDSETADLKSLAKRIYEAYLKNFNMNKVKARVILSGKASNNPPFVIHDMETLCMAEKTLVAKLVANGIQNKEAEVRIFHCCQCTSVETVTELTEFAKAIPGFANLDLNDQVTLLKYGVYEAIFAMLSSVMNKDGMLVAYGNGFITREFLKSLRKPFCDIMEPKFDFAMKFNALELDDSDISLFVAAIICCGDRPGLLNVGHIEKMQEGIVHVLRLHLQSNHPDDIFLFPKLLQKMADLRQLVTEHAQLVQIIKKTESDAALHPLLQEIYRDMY
Chain of Nuclear receptor ROR-gamma (Homo sapiens) (P51449 whole entry, looked up): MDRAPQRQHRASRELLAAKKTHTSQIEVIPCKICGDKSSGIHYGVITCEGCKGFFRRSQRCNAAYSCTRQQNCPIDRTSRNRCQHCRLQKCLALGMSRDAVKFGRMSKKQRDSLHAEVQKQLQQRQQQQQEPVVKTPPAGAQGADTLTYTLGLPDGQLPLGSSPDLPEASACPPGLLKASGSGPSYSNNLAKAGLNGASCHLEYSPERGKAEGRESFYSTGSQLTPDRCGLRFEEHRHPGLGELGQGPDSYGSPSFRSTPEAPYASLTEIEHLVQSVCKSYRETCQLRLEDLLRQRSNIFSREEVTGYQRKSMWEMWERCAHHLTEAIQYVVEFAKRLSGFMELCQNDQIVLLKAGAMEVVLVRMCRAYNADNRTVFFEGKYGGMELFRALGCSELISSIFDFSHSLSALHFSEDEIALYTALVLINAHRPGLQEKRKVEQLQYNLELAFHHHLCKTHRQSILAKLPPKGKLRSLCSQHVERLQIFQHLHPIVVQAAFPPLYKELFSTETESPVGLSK
Chain of Tyrosine-protein kinase Yes (Homo sapiens) (P07947 whole entry, looked up): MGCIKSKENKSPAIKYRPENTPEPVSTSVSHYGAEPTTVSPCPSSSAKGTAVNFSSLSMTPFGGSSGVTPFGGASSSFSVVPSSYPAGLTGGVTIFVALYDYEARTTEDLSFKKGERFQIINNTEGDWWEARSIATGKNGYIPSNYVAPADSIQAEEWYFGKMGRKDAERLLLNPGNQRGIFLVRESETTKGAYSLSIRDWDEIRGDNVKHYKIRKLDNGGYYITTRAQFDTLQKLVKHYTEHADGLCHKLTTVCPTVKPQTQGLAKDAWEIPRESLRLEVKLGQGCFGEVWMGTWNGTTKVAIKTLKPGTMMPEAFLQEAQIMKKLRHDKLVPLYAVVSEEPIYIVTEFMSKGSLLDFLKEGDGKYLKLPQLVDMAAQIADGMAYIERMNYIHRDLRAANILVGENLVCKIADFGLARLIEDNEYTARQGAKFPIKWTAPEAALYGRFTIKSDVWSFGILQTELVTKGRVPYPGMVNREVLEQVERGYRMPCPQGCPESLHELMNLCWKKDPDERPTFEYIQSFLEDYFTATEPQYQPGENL

NC(=NCCCCCCN=C(N)/N=C(\N)Nc1ccc(Cl)cc1)/N=C(\N)Nc1ccc(Cl)cc1
activation [1]: 2.77% (inactive) and -7.14% (inactive) and -8.81% (inactive)
max response [2]: 3.51% (inactive) and 6.34% (inactive) and -1.99% (inactive)
Potency [3]: 26.6 µM (active)
Potency [4]: 42.2 µM (active)
max response [5]: -4.14% (inactive)
Potency [6]: 7.08 µM (active)
max response [7]: -23.7% (inactive) and -11.7% (inactive) and -27.9% (inactive)

CN(C)C(=S)SC(=S)N(C)C
activation [1]: -0.314% (inactive)
max response [2]: 0.0294% (inactive)
max response [5]: 4.33% (inactive)
outcome [8]: inactive

C=C(CC)C(=O)c1ccc(OCC(=O)O)c(Cl)c1Cl
activation [1]: 2.74% (inactive)
max response [2]: -4.86% (inactive)
Potency [3]: 37.6 µM (active)
Potency [4]: inactive
max response [5]: 6.68% (inactive)
max response [7]: -7.15% (inactive)
outcome [8]: inactive

COc1cccc2c1C(=O)c1c(O)c3c(c(O)c1C2=O)C[C@@](O)(C(=O)CO)C[C@@H]3O[C@H]1C[C@H](N)[C@H](O)[C@H](C)O1
activation [1]: 1.88% (inactive)
max response [2]: -6.93% (inactive) and -6.66% (inactive)
outcome [9]: inactive
outcome [10]: inactive
Potency [4]: 23.7 µM (active)
Potency [6]: 526 nM (active) and 2.82 µM (active)
max response [6]: -8.37% (inactive)
outcome [8]: inactive
remaining parasite growth % (stronger effect = lower value) [11]: -4.76%
activity, percent of control [12]: -2.65%
remaining proliferation (% of control), lower = more inhibition [13]: -0.62%

CCCCCCc1ccc(O)cc1O
activation [1]: 1.13% (inactive) and 0.133% (inactive)
max response [2]: -0.464% (inactive) and 3.82% (inactive)
max response [5]: -0.701% (inactive) and 2.74% (inactive)
max response [6]: 3.3% (inactive)
max response [7]: -5.8% (inactive) and 9.71% (inactive)
outcome [8]: inactive
